The panel holds about 79,000 compounds, 15% with a hit somewhere; the sample as a whole holds those more often. Active and inactive are the calls of the source. No stated cut-off is given here; in the data, active means growth inhibition above about 70%; inactive means the rest.
Tests used:
[1] = NCI Yeast Anticancer Drug Screen. Data for the rad50 strain (AID 155);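 further: 0% = growth of vehicle-only cultures of the same strain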; conditions: S. cerevisiae rad50 strain growth inhibition, hits give high values
Method in brief: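 Compounds were tested on a yeast strain with an engineered DNA damage repair alteration; the reported value is growth inhibition normalised to vehicle treatment.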

[2] = NCI Yeast Anticancer Drug Screen. Data for the mec2-1 strain (AID 157); conditions: S. cerevisiae mec2-1 strain, hits give high values
Method in brief: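 Using mec2-1 yeast: add compound, measure growth, express inhibition versus vehicle-treated cultures.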

[3] = NCI Yeast Anticancer Drug Screen. Data for the sgs1 mgt1 strain (AID 161);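 further: 0% = growth of cultures given vehicle only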; conditions: S. cerevisiae sgs1 mgt1 strain, hits give high values
Method in brief: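 Percent growth inhibition was derived by comparing compound-exposed mutant yeast with vehicle-exposed cultures. The strain carries alterations in DNA damage repair.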

[4] = NCI Yeast Anticancer Drug Screen. Data for the cln2 rad14 strain (AID 165);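 further: 0% = growth equal to vehicle treated cultures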; conditions: S. cerevisiae cln2 rad14 strain, hits give high values
Method in brief: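 Yeast strain cln2 rad14, bearing defects in cell cycle control and DNA repair, serves as the test system; values reflect growth inhibition compared with vehicle.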

[5] = NCI Yeast Anticancer Drug Screen. Data for the bub3 strain (AID 167); conditions: S. cerevisiae bub3 mutant strain, hits give high values
Method in brief: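 Growth of a checkpoint-deficient yeast mutant is measured after compound exposure. Values represent inhibition relative to vehicle.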

[6] = NCI Yeast Anticancer Drug Screen. Data for the mlh1 rad18 strain (AID 175); conditions: S. cerevisiae mlh1 rad18 strain growth inhibition, hits give high values
Method in brief: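 Steps: expose repair-defective yeast to compound; measure growth; express inhibition against vehicle-treated controls.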

[7] = at 5.0 µM (retest, dose inferred, filed as 0.5)
[8] = at 50.0 µM (retest, dose inferred, filed as 5.0)

Measured: growth inhibition

Cc1cc(C)nc(/C=C/c2ccccc2)c1
inactive: [1]; [7] -1% | [1]; [8] -10% | [2]; [7] 1% | [2]; [8] 7% | [3]; [7] -9% | [3]; [8] 22% | [4]; [7] -1% | [4]; [8] 16% | [5]; [7] 18% | [5]; [8] 29% | [6]; [7] 10% | [6]; [8] 18%
active: [1]; at 50.0 µM 98.5% | [2]; at 50.0 µM 96.6% | [3]; at 50.0 µM 98.6% | [4]; at 50.0 µM 94.1% | [5]; at 50.0 µM 97.1% | [6]; at 50.0 µM 97.8%

Cc1cc(NC(=S)SCc2ccc3c(c2)OCO3)ccc1Cl
inactive: [1]; [7] 31% | [2]; [7] 16% | [3]; [7] 44% | [4]; [7] 38% | [5]; [7] 52% | [6]; [7] 24%
active: [1]; [8] 98% | [1]; at 50.0 µM 91.5% | [2]; [8] 99% | [2]; at 50.0 µM 91.8% | [3]; [8] 98% | [3]; at 50.0 µM 91.5% | [4]; [8] 98% | [4]; at 50.0 µM 89.7% | [5]; [8] 99% | [5]; at 50.0 µM 91% | [6]; [8] 97% | [6]; at 50.0 µM 90.2%

CC[N+]1(C)CC2CCC(CC2)C1 (centres undefined)
inactive: [1]; [7] -2% | [1]; [8] -5% | [1]; at 50.0 µM -1.6% | [2]; [7] -3% | [2]; [8] -3% | [2]; at 50.0 µM 35% | [3]; [7] -4% | [3]; [8] -2% | [3]; at 50.0 µM 7.2% | [4]; [7] -4% | [4]; [8] -6% | [5]; [7] -3% | [5]; [8] 2% | [5]; at 50.0 µM -7.15% | [6]; [7] -4% | [6]; [8] -3% | [6]; at 50.0 µM 7.35%
active: [4]; at 50.0 µM 72%

O=C1/C(=C/c2ccccc2)CN(C(=O)C(F)(F)F)C/C1=C\c1ccccc1
active: [1]; [8] 84% | [2]; [8] 80% | [3]; [8] 94% | [4]; [8] 78% | [5]; [8] 93% | [6]; [8] 92%
inactive: [1]; [7] 63% | [1]; at 50.0 µM 65.3% | [2]; [7] 43% | [2]; at 50.0 µM 40% | [3]; [7] 52% | [3]; at 50.0 µM 46% | [4]; [7] 41% | [4]; at 50.0 µM 42.2% | [5]; [7] 53% | [5]; at 50.0 µM 55.1% | [6]; [7] 66% | [6]; at 50.0 µM 53.6%

COC(=O)/C(C#N)=C(/SC)N(C)C
inactive: [1]; [7] 4% | [1]; [8] 7% | [1]; at 50.0 µM 4.35% | [2]; [7] 8% | [2]; [8] 15% | [2]; at 50.0 µM 4.1% | [3]; [7] 2% | [3]; [8] 10% | [3]; at 50.0 µM -10.3% | [4]; [7] 6% | [4]; [8] 7% | [4]; at 50.0 µM 38.6% | [5]; [7] 0% | [5]; [8] 7% | [5]; at 50.0 µM 2.55% | [6]; [7] 12% | [6]; [8] 11% | [6]; at 50.0 µM -10.3%

CC(C)c1cc(=O)c2cc3[nH]c4ccccc4c3cc2[nH]1
inactive: [1]; [7] -2% | [1]; at 50.0 µM 49.9% | [2]; [7] -2% | [2]; at 50.0 µM 52.8% | [3]; [7] -69% | [3]; at 50.0 µM 50.9% | [4]; [7] -18% | [4]; at 50.0 µM 68.5% | [5]; [7] -2% | [5]; at 50.0 µM 10.6% | [6]; [7] -9% | [6]; at 50.0 µM 54.2%
active: [1]; [8] 92% | [2]; [8] 87% | [3]; [8] 96% | [4]; [8] 81% | [5]; [8] 94% | [6]; [8] 86%

Cn1c(=O)c2c(nc([N+](=O)[O-])n2C)n(C)c1=O
active: [1]; at 50.0 µM 74.6% | [3]; at 50.0 µM 76.9% | [5]; [8] 75% | [5]; at 50.0 µM 79.3%
inactive: [1]; [7] 2% | [1]; [8] 48% | [2]; [7] 9% | [2]; [8] 39% | [2]; at 50.0 µM 63.8% | [3]; [7] 4% | [3]; [8] 39% | [4]; [7] -2% | [4]; [8] 18% | [4]; at 50.0 µM 45.6% | [5]; [7] 12% | [6]; [7] 0% | [6]; [8] 41% | [6]; at 50.0 µM 68%

CCC(CC)C1(C(=O)OCCN(CC)CC)CCCCC1
active: [1]; at 50.0 µM 72.5% | [5]; at 50.0 µM 73%
inactive: [1]; [7] 1% | [1]; [8] 48% | [2]; [7] -1% | [2]; [8] 13% | [2]; at 50.0 µM 5.8% | [3]; [7] -2% | [3]; [8] 20% | [3]; at 50.0 µM 45% | [4]; [7] 2% | [4]; [8] 9% | [4]; at 50.0 µM 3.5% | [5]; [7] -1% | [5]; [8] 48% | [6]; [7] 4% | [6]; [8] 32% | [6]; at 50.0 µM 43.2%

NC(=O)N/N=C(/Cc1nc2ccccc2nc1C/C(=N/NC(N)=O)c1cccc2ccccc12)c1cccc2ccccc12
inactive: [1]; [7] -1% | [1]; [8] 9% | [1]; at 50.0 µM 0.65% | [2]; [7] -13% | [2]; [8] -7% | [2]; at 50.0 µM 34.4% | [3]; [7] -1% | [3]; [8] 17% | [3]; at 50.0 µM 16.8% | [4]; [7] -5% | [4]; [8] 2% | [5]; [7] -8% | [5]; [8] -10% | [5]; at 50.0 µM 0.15% | [6]; [7] -6% | [6]; [8] 6% | [6]; at 50.0 µM 8.4%
active: [4]; at 50.0 µM 82.2%

CC(O)(c1ccccc1)c1ccccc1S(=O)(=O)Nc1ccccc1 (centres undefined)
active: [1]; [8] 99% | [1]; at 50.0 µM 99.2% | [2]; [8] 91% | [2]; at 50.0 µM 98.8% | [3]; [8] 99% | [3]; at 50.0 µM 98.5% | [4]; at 50.0 µM 98.5% | [5]; at 50.0 µM 98.9% | [6]; [8] 98% | [6]; at 50.0 µM 98.4%
inactive: [1]; [7] -7% | [2]; [7] 6% | [3]; [7] -4% | [4]; [7] 12% | [4]; [8] 33% | [5]; [7] -5% | [5]; [8] 46% | [6]; [7] -2%

Cc1c(C(=O)O)nc(C(Br)(Br)Br)[nH]c1=O
active: [3]; at 50.0 µM 71.3%
inactive: [1]; [7] 6% | [1]; [8] 8% | [1]; at 50.0 µM 54.2% | [2]; [7] 20% | [2]; [8] 17% | [2]; at 50.0 µM 4.85% | [3]; [7] 2% | [3]; [8] 26% | [4]; [7] 1% | [4]; [8] 0% | [4]; at 50.0 µM 14.7% | [5]; [7] 4% | [5]; [8] 2% | [5]; at 50.0 µM 1.5% | [6]; [7] 6% | [6]; [8] 27% | [6]; at 50.0 µM 53%

CCCCCCCCCCCCCCCC(=O)NCCN(C)C
inactive: [1]; [7] -2% | [2]; [7] -2% | [3]; [7] 23% | [3]; at 50.0 µM 56.8% | [4]; [7] -3% | [5]; [7] -5% | [6]; [7] 1%
active: [1]; [8] 98% | [1]; at 50.0 µM 98.7% | [2]; [8] 99% | [2]; at 50.0 µM 97% | [3]; [8] 98% | [4]; [8] 99% | [4]; at 50.0 µM 88.8% | [5]; [8] 99% | [5]; at 50.0 µM 97% | [6]; [8] 98% | [6]; at 50.0 µM 98.8%

N=C(N)c1ccc(/C=C/c2ccc(C(=N)N)cc2)cc1
active: [1]; [8] 80% | [1]; at 50.0 µM 85.8% | [2]; [8] 91% | [2]; at 50.0 µM 81% | [3]; [8] 87% | [3]; at 50.0 µM 74% | [4]; [7] 75% | [4]; [8] 84% | [5]; [7] 82% | [5]; [8] 94% | [5]; at 50.0 µM 87.5% | [6]; [7] 90% | [6]; [8] 95% | [6]; at 50.0 µM 90.2%
inactive: [1]; [7] 69% | [2]; [7] 59% | [3]; [7] 57% | [4]; at 50.0 µM 67.6%

From PubChem BioAssay (NCI)
